Results as given in PubChem BioAssay (NCATS).
“And” between values parts separate entries of the source, which are not always exact repeats. Equal values may be shown once. Records with an inconclusive call do not appear. The source made the active and inactive calls. Unless noted, calls follow the shape of the full dose curve.

Tests used:
[1] = target: Bile acid receptor (Homo sapiens) (UniProt Q96RI1); assay: qHTS assay for small molecule antagonists of farnesoid X receptor signaling (AID 588526); also: % is scaled to controls: 0 for no effect and ±100 for the full control effect
Sequence of Bile acid receptor (Homo sapiens) (Q96RI1 whole entry, looked up): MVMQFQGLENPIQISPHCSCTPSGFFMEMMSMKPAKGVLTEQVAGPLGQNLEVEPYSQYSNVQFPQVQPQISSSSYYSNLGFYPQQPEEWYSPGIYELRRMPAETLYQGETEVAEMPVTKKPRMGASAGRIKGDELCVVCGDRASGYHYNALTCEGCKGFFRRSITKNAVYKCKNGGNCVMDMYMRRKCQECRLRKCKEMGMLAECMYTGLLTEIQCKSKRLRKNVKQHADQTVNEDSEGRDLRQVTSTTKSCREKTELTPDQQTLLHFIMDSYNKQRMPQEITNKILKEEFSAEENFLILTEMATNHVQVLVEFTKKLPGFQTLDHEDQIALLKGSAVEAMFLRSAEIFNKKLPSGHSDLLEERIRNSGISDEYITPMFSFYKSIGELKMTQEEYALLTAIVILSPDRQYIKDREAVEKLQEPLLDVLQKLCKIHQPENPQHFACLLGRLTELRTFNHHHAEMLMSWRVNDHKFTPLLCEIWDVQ
Method in brief: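 Concentration-response titrations were fitted to the Hill equation for half-maximal inhibition and maximal response, with data normalised to 50 uM chenodeoxycholic acid and DMSO control wells. Cells: FXR-UAS-bla HEK293T, dialyzed FBS.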

[2] = qHTS assay for small molecule antagonists of peroxisome proliferator-activated receptor delta signaling (AID 588535; active = well fitted inhibition curve with a large enough effect in the signal ratio, with a control signal flat, not every such curve was filed as active; the % refers to the signal ratio;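 as to max response: cells co-treated with a PPAR-delta agonist as stimulator during compound exposure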); conditions: HEK293T PPARd-UAS-bla, beta-lactamase FRET ratio, 18 h; 460 nm channel
Method in brief: (§1)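 GeneBLAzer PPAR-delta-UAS-bla HEK293T cells in medium with 2% charcoal/dextran FBS were preincubated 5 hrs at 37 C, then given compounds, incubated 18 hrs at 37 C, and read by CCF4 beta-lactamase fluorescence; IC50 from Hill fits.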

[3] = target: Peroxisome proliferator-activated receptor delta (Homo sapiens) (UniProt Q03181); assay: as above
Sequence of Peroxisome proliferator-activated receptor delta (Homo sapiens) (Q03181 whole entry, looked up): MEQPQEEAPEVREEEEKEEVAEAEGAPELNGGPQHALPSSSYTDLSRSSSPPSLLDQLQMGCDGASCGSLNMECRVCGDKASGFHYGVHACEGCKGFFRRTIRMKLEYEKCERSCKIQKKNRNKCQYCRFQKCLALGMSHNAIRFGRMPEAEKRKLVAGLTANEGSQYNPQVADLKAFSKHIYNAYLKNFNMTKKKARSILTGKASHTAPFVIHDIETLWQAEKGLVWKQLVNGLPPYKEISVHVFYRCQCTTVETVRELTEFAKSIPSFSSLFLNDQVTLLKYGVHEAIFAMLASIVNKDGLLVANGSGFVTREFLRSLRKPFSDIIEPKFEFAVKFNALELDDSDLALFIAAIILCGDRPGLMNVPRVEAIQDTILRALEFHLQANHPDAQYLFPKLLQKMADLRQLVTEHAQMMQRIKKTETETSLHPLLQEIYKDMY
Method in brief: as §1

[4] = target: Vitamin D3 receptor (Homo sapiens) (UniProt P11473); assay: qHTS assay for small molecule antagonists of vitamin D receptor signaling (AID 588541);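 also: receptor activated by calcitriol during compound treatment; series mostly up to about 77 µM; % is scaled to controls: 0 for no effect and ±100 for the full control effect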
Sequence of Vitamin D3 receptor (Homo sapiens) (P11473 whole entry, looked up): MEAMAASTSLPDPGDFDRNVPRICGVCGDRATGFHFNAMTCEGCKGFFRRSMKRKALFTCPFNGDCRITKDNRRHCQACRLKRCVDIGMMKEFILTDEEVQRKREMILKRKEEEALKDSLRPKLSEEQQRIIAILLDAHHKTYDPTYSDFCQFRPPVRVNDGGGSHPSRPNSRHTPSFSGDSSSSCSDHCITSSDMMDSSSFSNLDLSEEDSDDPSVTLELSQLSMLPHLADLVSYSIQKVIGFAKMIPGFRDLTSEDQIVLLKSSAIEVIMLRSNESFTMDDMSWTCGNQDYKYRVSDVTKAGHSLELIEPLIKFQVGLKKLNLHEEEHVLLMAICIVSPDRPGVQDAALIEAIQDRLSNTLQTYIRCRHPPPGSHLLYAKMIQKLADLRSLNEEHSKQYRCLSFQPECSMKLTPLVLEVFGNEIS
Method in brief: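 VDR-UAS-bla HEK293T cells (2000/well, 2% charcoal-stripped FBS) were treated with titrated compounds plus 1-alpha,25-dihydroxyvitamin D3 (50 nM or 3 nM final) for 16 h at 37 C. CCF4 beta-lactamase fluorescence was read; Hill fits gave IC50.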

[5] = target: Vitamin D3 receptor (Homo sapiens) (UniProt P11473); assay: qHTS assay for small molecule agonists of vitamin D receptor signaling (AID 588543);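 also: 0% = DMSO basal and 100% = reference agonist control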
Method in brief: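 VDR-UAS-bla HEK293T cells, 2000/well, 2% charcoal-stripped FBS; compound titration 16 h at 37 C; CCF4 beta-lactamase ratio read. Normalized to 50 nM 1-alpha,25-dihydroxyvitamin D3 (100%) and DMSO; Hill fit gives EC50, efficacy.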

[6] = qHTS assay for small molecule agonists of retinoid X receptor alpha signaling (AID 588544); conditions: HEK293T RXRa-UAS-bla, beta-lactamase reporter, 18 h; 530 nm emission;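 as to activation: 0% = DMSO basal wells and 100% = reference agonist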
[7] = target: Retinoic acid receptor RXR-alpha (Homo sapiens) (UniProt P19793); assay: as above
Sequence of Retinoic acid receptor RXR-alpha (Homo sapiens) (P19793 whole entry, looked up): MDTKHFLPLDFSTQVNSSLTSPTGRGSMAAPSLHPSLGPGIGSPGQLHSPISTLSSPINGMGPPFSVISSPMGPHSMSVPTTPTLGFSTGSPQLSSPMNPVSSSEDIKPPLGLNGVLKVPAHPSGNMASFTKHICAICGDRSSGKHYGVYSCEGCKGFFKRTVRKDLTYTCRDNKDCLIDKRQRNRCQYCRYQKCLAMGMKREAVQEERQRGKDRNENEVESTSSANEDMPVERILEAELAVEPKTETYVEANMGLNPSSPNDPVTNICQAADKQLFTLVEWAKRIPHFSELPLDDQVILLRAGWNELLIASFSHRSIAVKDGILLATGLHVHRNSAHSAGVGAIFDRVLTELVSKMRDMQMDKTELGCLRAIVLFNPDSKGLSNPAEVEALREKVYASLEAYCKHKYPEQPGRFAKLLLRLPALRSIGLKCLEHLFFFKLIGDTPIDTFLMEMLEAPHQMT

[8] = target: Thyroid hormone receptor beta (Homo sapiens) (UniProt P10828); assay: qHTS assay for small molecule agonists of thyroid hormone receptor beta signaling (AID 588545);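 also: 0% = DMSO only and 100% = 10 nM T3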
Sequence of Thyroid hormone receptor beta (Homo sapiens) (P10828 whole entry, looked up): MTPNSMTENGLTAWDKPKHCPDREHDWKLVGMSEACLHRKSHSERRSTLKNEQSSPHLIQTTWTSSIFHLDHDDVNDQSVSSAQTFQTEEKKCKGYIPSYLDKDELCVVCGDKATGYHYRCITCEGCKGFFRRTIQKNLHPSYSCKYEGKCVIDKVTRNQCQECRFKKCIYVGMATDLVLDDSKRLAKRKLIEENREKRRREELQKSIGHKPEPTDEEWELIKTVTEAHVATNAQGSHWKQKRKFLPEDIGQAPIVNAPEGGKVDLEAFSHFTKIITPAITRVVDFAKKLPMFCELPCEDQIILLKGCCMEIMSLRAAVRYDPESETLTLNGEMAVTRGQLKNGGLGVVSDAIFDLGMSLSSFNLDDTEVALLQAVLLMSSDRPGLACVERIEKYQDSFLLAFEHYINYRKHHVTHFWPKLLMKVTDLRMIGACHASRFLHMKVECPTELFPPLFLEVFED
Method in brief: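 Compounds were tested as agonists in TR-UAS-bla-GripTite HEK 293 cells. After 18 hrs at 37 C, CCF4 substrate was added and fluorescence read after 2 hrs at room temperature.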

[9] = qHTS assay for small molecule antagonists of retinoid X receptor alpha signaling (AID 588546; active = well fitted inhibition curve with a large enough effect in the signal ratio, with a control signal flat, not every such curve was filed as active; the % refers to the signal ratio;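 also: cells stimulated with 9-cis-retinoic acid as agonist; % is scaled to controls: 0 for no effect and ±100 for the full control effect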); conditions: HEK293T RXRa-UAS-bla, beta-lactamase ratio, antagonist mode; measured here: W530 green channel, cytotoxicity proxy
Method in brief: (§2)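 Beta-lactamase reporter inhibition, read as CCF4 fluorescence ratio (ex 405, em 460/530 nm) after 2 h at RT. HEK293T UAS-bla cells, 2500/well, were stimulated with 9-cis-RA at 500 or 100 nM final alongside test compound for 18 h at 37 C.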

[10] = target: Retinoic acid receptor RXR-alpha (Homo sapiens) (UniProt P19793); assay: as above; conditions: HEK293T RXRa-UAS-bla, beta-lactamase ratio, antagonist mode
Method in brief: as §2

[11] = target: Thyroid hormone receptor beta (Homo sapiens) (UniProt P10828); assay: qHTS assay for small molecule antagonists of thyroid hormone receptor beta signaling (AID 588547; active = well fitted inhibition curve with a large enough effect in the signal ratio, with a control signal flat, not every such curve was filed as active; the % refers to the signal ratio;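 also: cells stimulated with 0.4 nM T3 agonist during compound exposure; series mostly up to about 77 µM; % is scaled to controls: 0 for no effect and ±100 for the full control effect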); conditions: TR-UAS-bla HEK293, beta-lactamase ratio, antagonist mode, 18 h
Method in brief: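 TR-UAS-bla GripTite HEK293 cells in 2% charcoal/dextran FBS medium were preincubated 4 h at 37 C, given compound (0.59 nM to 92 uM) plus 0.4 nM T3 (final) for 18 h, then CCF4 for 2 h at RT; Hill fit gave IC50.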

[12] = target: Voltage-gated inwardly rectifying potassium channel KCNH2 (Homo sapiens) (UniProt Q12809); assay: qHTS Assay for Small Molecule Inhibitors of the Human hERG Channel Activity (AID 588834; active = well fitted inhibition curve with a large enough effect;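 also: top concentration of the series differs between compounds; % is scaled to controls: 0 for no effect and ±100 for the full control effect; lower thallium flux fluorescence means stronger hERG block; nearly all actives have a fitted effect of over 50% in size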)
Sequence of Voltage-gated inwardly rectifying potassium channel KCNH2 (Homo sapiens) (Q12809 whole entry, looked up): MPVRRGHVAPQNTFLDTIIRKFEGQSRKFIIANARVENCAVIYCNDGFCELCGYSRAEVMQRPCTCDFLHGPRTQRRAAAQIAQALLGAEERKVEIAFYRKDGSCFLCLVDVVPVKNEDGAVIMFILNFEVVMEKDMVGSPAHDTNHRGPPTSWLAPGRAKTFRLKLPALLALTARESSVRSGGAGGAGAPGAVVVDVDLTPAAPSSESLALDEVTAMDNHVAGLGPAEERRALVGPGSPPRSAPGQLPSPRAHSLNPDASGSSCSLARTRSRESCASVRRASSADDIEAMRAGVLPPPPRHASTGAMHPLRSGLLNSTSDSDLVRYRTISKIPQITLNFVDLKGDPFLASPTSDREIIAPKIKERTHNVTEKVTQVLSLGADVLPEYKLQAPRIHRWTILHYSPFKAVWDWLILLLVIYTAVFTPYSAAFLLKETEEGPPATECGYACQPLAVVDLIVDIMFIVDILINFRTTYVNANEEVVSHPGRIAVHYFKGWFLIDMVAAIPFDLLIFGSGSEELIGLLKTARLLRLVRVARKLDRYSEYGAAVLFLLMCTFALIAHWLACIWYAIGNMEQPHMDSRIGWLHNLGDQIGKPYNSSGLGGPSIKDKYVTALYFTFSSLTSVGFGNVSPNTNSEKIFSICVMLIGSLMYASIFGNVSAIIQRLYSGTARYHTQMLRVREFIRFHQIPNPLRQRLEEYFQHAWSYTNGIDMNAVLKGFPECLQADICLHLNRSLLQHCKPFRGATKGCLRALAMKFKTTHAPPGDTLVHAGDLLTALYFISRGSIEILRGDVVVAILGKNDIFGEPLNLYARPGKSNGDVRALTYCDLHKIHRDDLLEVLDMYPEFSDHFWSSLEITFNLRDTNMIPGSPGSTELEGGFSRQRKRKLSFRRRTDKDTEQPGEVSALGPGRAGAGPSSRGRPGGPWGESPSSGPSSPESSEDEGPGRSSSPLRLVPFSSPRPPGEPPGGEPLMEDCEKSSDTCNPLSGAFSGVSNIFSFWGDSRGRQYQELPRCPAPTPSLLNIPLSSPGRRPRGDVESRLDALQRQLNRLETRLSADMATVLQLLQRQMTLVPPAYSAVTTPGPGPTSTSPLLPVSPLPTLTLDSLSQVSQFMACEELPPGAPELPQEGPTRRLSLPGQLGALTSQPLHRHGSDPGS
Method in brief: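 U2OS cells BacMam-transduced with hERG, 2000 cells/well, compound ~10 min at 37 °C before stimulation buffer. FluxOR thallium flux fluorescence read kinetically on FDSS; decrease indicates block; AC50 from Hill fits.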

[13] = qHTS assay for small molecule agonists of the antioxidant response element (ARE) signaling pathway (AID 651741; active = well fitted activation curve with a large enough effect in the signal ratio; the % refers to the signal ratio; also: % of control where 0% means no effect)
Method in brief: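 ARE-bla HepG2 cells (beta-lactamase reporter under ARE control) were plated at 2,000 cells/well, preincubated 5 h at 37 C/5% CO2, then treated with DMSO-dissolved compounds for 16 h at 37 C; LiveBLAzer B/G FRET substrate added, fluorescence read after 2 h at room temperature.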

[14] = qHTS assay for small molecule activators of the p53 signaling pathway (AID 651743; active = well fitted activation curve with a large enough effect in the signal ratio, not every such curve was filed as active; the % refers to the signal ratio; also: series mostly up to about 92 µM; % of control where 0% means no effect); conditions: HCT-116 p53RE-bla, beta-lactamase FRET ratio, 16 h; stronger effect = higher value
Method in brief: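 p53RE-bla HCT-116 cells with a stably integrated beta-lactamase reporter under p53 response elements were plated, rested 5 hours at 37 C/5% CO2, then exposed to compounds in DMSO for 16 hours at 37 C. LiveBLAzer B/G FRET substrate was read after 2 hours at room temperature.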

[15] = qHTS assay for small molecule activators of the nuclear factor-kappa B (NF-kB) signaling pathway (AID 651749; active = well fitted activation curve with a large enough effect in the signal ratio; the % refers to the signal ratio; also: series mostly up to about 77 µM; % of control where 0% means no effect); conditions: NF-kB-bla ME-180 cells, beta-lactamase FRET ratio, 16 h; stronger effect = higher value
Method in brief: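 ME-180 cells stably carrying a beta-lactamase reporter under an NF-kB response element were exposed to compound or DMSO vehicle for 16 hr at 37C, 5% CO2. Pathway activation was read by FRET, since reporter expression disrupts FRET.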

[16] = target: Peroxisome proliferator-activated receptor gamma (Homo sapiens) (UniProt P37231); assay: qHTS assay for small molecule agonists of peroxisome proliferator-activated receptor gamma signaling (AID 588536; active = well fitted curve in the direction sought with a large enough effect in the signal ratio, with a control signal flat, not every such curve was filed as active; the % refers to the signal ratio;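 also: 0% = DMSO basal wells and 100% = rosiglitazone at 2 µM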)
Sequence of Peroxisome proliferator-activated receptor gamma (Homo sapiens) (P37231 whole entry, looked up): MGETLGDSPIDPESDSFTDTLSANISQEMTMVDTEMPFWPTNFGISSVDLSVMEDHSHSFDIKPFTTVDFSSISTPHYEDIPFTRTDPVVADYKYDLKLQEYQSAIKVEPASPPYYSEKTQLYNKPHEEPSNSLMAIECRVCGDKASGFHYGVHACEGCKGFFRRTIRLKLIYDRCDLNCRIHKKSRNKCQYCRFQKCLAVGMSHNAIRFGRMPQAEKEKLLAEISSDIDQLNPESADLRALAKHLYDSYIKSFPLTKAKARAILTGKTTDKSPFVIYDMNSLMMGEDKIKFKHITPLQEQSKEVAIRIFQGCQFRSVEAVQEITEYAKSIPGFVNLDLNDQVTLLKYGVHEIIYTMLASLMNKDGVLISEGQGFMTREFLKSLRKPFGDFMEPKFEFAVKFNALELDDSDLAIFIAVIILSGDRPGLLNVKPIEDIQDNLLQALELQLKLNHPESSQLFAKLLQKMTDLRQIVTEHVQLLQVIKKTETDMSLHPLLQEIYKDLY
Method in brief: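 Test agents, titrated, stimulated HEK293 UAS-bla cells overnight (16 h, 37 C). Substrate CCF4 was then added for two hours at room temperature before fluorescence reading.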

[17] = target: Peroxisome proliferator-activated receptor gamma (Homo sapiens) (UniProt P37231); assay: qHTS assay for small molecule antagonists of peroxisome proliferator-activated receptor gamma signaling (AID 588537; active = well fitted inhibition curve with a large enough effect in the signal ratio, with a control signal flat, not every such curve was filed as active; the % refers to the signal ratio;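 also: reporter cells co-stimulated with 50 nM rosiglitazone agonist during compound treatment; % of control where 0% means no effect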)
Method in brief: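 PPAR-gamma-UAS-bla HEK293 cells (3000/well, 1% charcoal/dextran-stripped FBS) were preincubated 6-6.5 h at 37 C, given titrated compounds, then stimulated with 50 nM rosiglitazone for 16 h. Beta-lactamase activity was read with CCF4 dye; IC50 came from Hill fits.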

Clc1ccccn1
-9.05%: max response [9]
-14.3%: max response [6]
26.1%: max response [2]
inactive: outcome [1] | Potency [3] | outcome [4] | outcome [5] | outcome [7] | outcome [8] | max response [10] 21.3% | activity change % (negative = inhibition) [11] -6.15% | Potency [12] | Potency [13] | activation [14] -3.75% | activation [15] -1%

Oc1c(Cl)ccc(Cl)c1Cl
2.14%: max response [6]
1.62%: max response [9]
inactive: outcome [1] | outcome [4] | outcome [7] | outcome [8] | max response [10] 17.5% | activity change % (negative = inhibition) [11] 13.7% | activation [14] 1.05%

Cc1ccccc1C#N
-8.62%: max response [6]
-5.92%: max response [2]
inactive: outcome [1] | Potency [3] | outcome [16] | outcome [4] | outcome [7] | outcome [8] | max response [10] 15.6% | activity change % (negative = inhibition) [11] 4.81% | Potency [12] | Potency [13] | activation [14] -0.804%
-10.7%: max response [9]

CC(C)Cc1nccs1
inactive: outcome [1] | outcome [16] | outcome [4] | outcome [5] | outcome [7] | outcome [8] | max response [10] 12.1% | activity change % (negative = inhibition) [11] 0.497% | Potency [12] | Potency [13] | activation [14] 0.156% | activation [15] 0.674%
-0.474%: max response [6]
-5.6%: max response [9]

O=[N+]([O-])c1ccc2nc[nH]c2c1
-26.8%: max response [6]
inactive: outcome [1] | outcome [16] | outcome [17] | outcome [7] | outcome [8] | activity change % (negative = inhibition) [11] 5.36% | Potency [12] | Potency [13] | activation [15] 0.954%

C=CCCCCCCC=C
-1.72%: max response [9]
-11.6%: max response [6]
-11.7%: max response [2]
inactive: outcome [1] | Potency [3] | outcome [16] | outcome [4] | outcome [5] | outcome [7] | outcome [8] | max response [10] -6.51% | activity change % (negative = inhibition) [11] -6.39% | activation [14] 0.568% | activation [15] -0.256%

O=C(O)c1ccccc1Cl
0.58%: max response [6]
-1.82%: max response [2]
6.35%: max response [9]
inactive: outcome [1] | Potency [3] | outcome [16] | outcome [4] | outcome [5] | outcome [7] | outcome [8] | max response [10] 2.61% | activity change % (negative = inhibition) [11] -4.08% | Potency [12] | Potency [13] | activation [14] -4.07% | activation [15] -0.473%

Nc1cccc(C(F)(F)F)c1
3.76% and -4.65%: max response [6]
14.1% and 46.7%: max response [2]
inactive: outcome [1] | Potency [3] | outcome [16] | outcome [7] | outcome [8] | max response [10] 23% and -15.4% | activity change % (negative = inhibition) [11] 5.58% | Potency [12] | Potency [13]
-1.51% and -8.69%: max response [9]

CCC(O)C(C)(C)C (centres undefined)
inactive: outcome [1] | Potency [3] | outcome [16] | outcome [17] | outcome [7] | outcome [8] | max response [10] -2.9% | activity change % (negative = inhibition) [11] 9.28% | Potency [12] | Potency [13] | activation [14] -0.0168% | activation [15] -0.45%
-3.08%: max response [6]
-1.12%: max response [9]
11.2%: max response [2]

C=CCOC(=O)CCCCCCCC
inactive: outcome [1] | outcome [16] | outcome [17] | outcome [4] | outcome [5] | outcome [8] | max response [10] -5.32% | activity change % (negative = inhibition) [11] -0.411% | Potency [13] | activation [14] -2.19%
-1.68%: max response [9]

Cc1ccc(C(=O)O)cc1
-2.83%: max response [9]
inactive: outcome [1] | outcome [16] | outcome [7] | outcome [8] | max response [10] -5.24% | activity change % (negative = inhibition) [11] 18.4% | Potency [12] | activation [14] -5.46%
4.67%: max response [6]

O=C1C=CCCC1
-1.74%: max response [9]
-11%: max response [2]
8.41%: max response [6]
inactive: outcome [1] | Potency [3] | outcome [16] | outcome [7] | outcome [8] | max response [10] -1.33% | activity change % (negative = inhibition) [11] -3.89% | Potency [12] | activation [14] -3.28% | activation [15] -0.0951%

O=C(O)CNC(=O)c1ccc([N+](=O)[O-])cc1
-9.96%: max response [9]
inactive: outcome [1] | Potency [3] | outcome [16] | outcome [4] | outcome [7] | outcome [8] | max response [10] 23.2% | activity change % (negative = inhibition) [11] 4.89% | Potency [12] | Potency [13] | activation [14] -1.97% | activation [15] 0.89%
0.246%: max response [6]
53.5%: max response [2]

CCCCN(CCO)CCCC
4.41%: max response [2]
-12.3%: max response [9]
inactive: outcome [1] | Potency [3] | outcome [16] | outcome [4] | outcome [7] | outcome [8] | max response [10] 4.73% | activity change % (negative = inhibition) [11] 22.2% | Potency [12] | Potency [13]
-2.59%: max response [6]

C(=C/c1ccccc1)/c1ccccc1
-10%: max response [6]
inactive: outcome [1] | outcome [16] | outcome [17] | outcome [4] | outcome [5] | outcome [7] | outcome [8] | max response [10] -3.93% | activity change % (negative = inhibition) [11] -6.07% | activation [14] -2.17% | activation [15] -0.123%
-6.97%: max response [9]
11.7%: max response [2]

CCOC(C)(C)C
-1.23%: max response [2]
-1.08%: max response [9]
inactive: outcome [1] | Potency [3] | outcome [16] | outcome [17] | outcome [4] | outcome [7] | outcome [8] | max response [10] 3.08% | activity change % (negative = inhibition) [11] -6.37% | Potency [12] | Potency [13] | activation [14] -0.539% | activation [15] 0.0467%
-2.56%: max response [6]

CCNc1ccccc1
13.4%: max response [2]
inactive: outcome [1] | Potency [3] | outcome [16] | outcome [17] | outcome [4] | outcome [5] | outcome [7] | outcome [8] | activity change % (negative = inhibition) [11] -13.9% | Potency [12] | activation [14] -2.34%
-5.14%: max response [6]
